Data published in PubChem BioAssay (NCATS).
“And” between values parts separate entries of the source, which are not always exact repeats. Identical values can stand only once. Inconclusive results are not listed. The source made the active and inactive calls. Unless noted, calls follow the shape of the full dose curve.

Experiments:
[1] = molecular target: Bile acid receptor (Homo sapiens) (UniProt Q96RI1); assay: qHTS assay for small molecule agonists of farnesoid X receptor signaling (AID 588527); conditions: HEK293T FXR-UAS-bla, beta-lactamase ratio, 16 h; activation: hits give high values;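 also: series mostly up to about 77 µM; 0% = vehicle basal and 100% = reference agonist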
Bile acid receptor (Homo sapiens), sequence (Q96RI1 whole entry, looked up): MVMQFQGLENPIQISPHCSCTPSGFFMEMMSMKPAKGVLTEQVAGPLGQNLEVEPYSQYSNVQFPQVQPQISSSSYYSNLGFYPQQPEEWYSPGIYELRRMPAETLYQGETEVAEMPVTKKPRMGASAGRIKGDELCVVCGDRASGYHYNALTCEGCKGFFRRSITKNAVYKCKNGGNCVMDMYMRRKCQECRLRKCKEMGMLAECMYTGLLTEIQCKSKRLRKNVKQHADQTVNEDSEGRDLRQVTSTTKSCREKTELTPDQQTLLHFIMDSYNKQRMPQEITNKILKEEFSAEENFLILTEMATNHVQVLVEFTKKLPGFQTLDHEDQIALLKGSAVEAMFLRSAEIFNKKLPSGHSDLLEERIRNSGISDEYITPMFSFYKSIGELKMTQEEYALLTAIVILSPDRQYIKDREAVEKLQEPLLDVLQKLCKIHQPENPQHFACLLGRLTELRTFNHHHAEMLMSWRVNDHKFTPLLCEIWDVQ
How it was run: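 Quantitative HTS used FXR-UAS-bla HEK293T cells with 16 h compound incubation at 37 C. EC50 values came from concentration-response curves normalized to chenodeoxycholic acid.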

[2] = molecular target: Peroxisome proliferator-activated receptor delta (Homo sapiens) (UniProt Q03181); assay: qHTS assay for small molecule agonists of peroxisome proliferator-activated receptor delta signaling (AID 588534);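 also: 0% = DMSO basal wells and 100% = positive control agonist at 10 µM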
Peroxisome proliferator-activated receptor delta (Homo sapiens), sequence (Q03181 whole entry, looked up): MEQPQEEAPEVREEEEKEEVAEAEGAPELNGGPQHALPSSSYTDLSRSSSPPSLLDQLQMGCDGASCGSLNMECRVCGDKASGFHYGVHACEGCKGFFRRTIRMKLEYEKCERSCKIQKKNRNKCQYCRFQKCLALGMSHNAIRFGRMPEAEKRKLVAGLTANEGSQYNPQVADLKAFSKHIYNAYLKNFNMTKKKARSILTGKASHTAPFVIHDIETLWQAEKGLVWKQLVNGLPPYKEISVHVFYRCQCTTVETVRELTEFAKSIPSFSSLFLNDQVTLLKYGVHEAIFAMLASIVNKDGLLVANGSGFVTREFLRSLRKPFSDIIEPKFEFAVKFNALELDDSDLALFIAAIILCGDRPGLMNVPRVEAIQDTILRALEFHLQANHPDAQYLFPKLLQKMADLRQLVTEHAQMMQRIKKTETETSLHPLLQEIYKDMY
How it was run: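 Titration series tested in agonist mode on beta-lactamase reporter cells; 18 hrs at 37 C after a 5 hr pre-incubation. Readout: CCF4 fluorescence, 2 hrs RT. Hill equation gives EC50 and maximal response.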

[3] = molecular target: Cytochrome P450 3A4 (Homo sapiens) (UniProt P08684); assay: qHTS Assay for Inhibitors and Substrates of Cytochrome P450 3A4 (AID 884; active = well fitted curve in the direction sought with a large enough effect; an effect the other way counts as inactive or inconclusive; also: potency is read from the fitted curve at half-maximal effect; nearly all actives have a fitted effect of over 50% in size)
Cytochrome P450 3A4 (Homo sapiens), sequence (P08684 whole entry, looked up): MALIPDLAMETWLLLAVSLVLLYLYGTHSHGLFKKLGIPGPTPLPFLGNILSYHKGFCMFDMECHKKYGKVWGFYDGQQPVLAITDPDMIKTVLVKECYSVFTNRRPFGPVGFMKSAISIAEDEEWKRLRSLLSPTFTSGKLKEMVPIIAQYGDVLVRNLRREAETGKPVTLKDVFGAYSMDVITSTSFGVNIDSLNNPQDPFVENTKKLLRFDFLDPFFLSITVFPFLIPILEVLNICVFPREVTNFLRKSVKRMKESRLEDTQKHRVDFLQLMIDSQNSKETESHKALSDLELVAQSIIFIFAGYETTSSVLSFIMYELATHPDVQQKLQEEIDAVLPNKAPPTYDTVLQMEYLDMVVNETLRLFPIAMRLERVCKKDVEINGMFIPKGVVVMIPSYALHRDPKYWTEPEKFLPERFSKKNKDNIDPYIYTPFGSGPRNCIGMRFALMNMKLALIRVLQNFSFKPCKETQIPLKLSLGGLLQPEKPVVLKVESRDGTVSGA
How it was run: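 Luminescent readout of luciferin produced by CYP3A4 (20 nM) dealkylation of Luciferin-PPXE, 25 uM (its KM). NADPH-driven reaction ran 60 min at RT after 10 min compound preincubation; data scaled to 57 uM ketoconazole as 100% inhibition.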

[4] = MultiTox-Fluor Cytotoxicity Assay - LYMP1-001 - Dead Cells (AID 946; active = well fitted curve in the direction sought with a large enough effect; an effect the other way counts as inactive or inconclusive; also: potency is read from the fitted curve at half-maximal effect)
How it was run: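 In this qHTS, 15 uM tetraoctylammonium bromide defined 100% and DMSO defined basal activity. Lymphoblastoid cells (LYMP1-001, 2500 per well) received compound for 16 hr at 37 C before a fluorogenic dead-cell substrate readout at 485/520 nm.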

[5] = MultiTox-Fluor Cytotoxicity Assay - LYMP1-001 - Live Cells (AID 947; active = well fitted curve in the direction sought with a large enough effect; an effect the other way counts as inactive or inconclusive; also: potency is read from the fitted curve at half-maximal effect)
[6] = MultiTox-Fluor Cytotoxicity Assay - LYMP1-002 - Dead Cells (AID 960; active = well fitted curve in the direction sought with a large enough effect; an effect the other way counts as inactive or inconclusive; also: potency is read from the fitted curve at half-maximal effect; nearly all actives have a fitted effect of over 60% in size)
How it was run: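 Readout: fluorescence at 485/520 from cell-impermeant bis-AAF-R110 cleaved by proteases leaking from damaged cells. LYMP1-002 lymphoblastoid line, 16 hr compound treatment at 37 C, concentration-response in qHTS format; Hill-equation AC50 values.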

[7] = MultiTox-Fluor Cytotoxicity Assay - LYMP1-003 - Dead Cells (AID 961; active = well fitted curve in the direction sought with a large enough effect; an effect the other way counts as inactive or inconclusive; also: potency is read from the fitted curve at half-maximal effect; nearly all actives have a fitted effect of over 70% in size)
How it was run: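 Acute toxicity is scored as increased dead-cell protease activity in human lymphoblastoid LYMP1-003 cells after 16 h compound exposure in complete culture medium. Activity is normalized to DMSO basal and 15 uM tetraoctylammonium bromide as full response.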

[8] = MultiTox-Fluor Cytotoxicity Assay - LYMP1-003 - Live Cells (AID 962; active = well fitted curve in the direction sought with a large enough effect; an effect the other way counts as inactive or inconclusive;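 also: potency is read from the fitted curve at half-maximal effect; cells exposed to compound for 16 hours at 37 °C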)
How it was run: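 Readout: live-cell fluorescence (Ex/Em=405/510) from GF-AFC cleavage after 60 min MultiTox-Fluor reagent at room temperature. Lymphoblastoid LYMP1-003 cells, 16 hr compound treatment, 37 C. Concentration-response fitted to standard Hill equation for AC50.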

[9] = Cell Viability - LYMP1-003 - Assay at 24 hr (AID 963; active = well fitted curve in the direction sought with a large enough effect; an effect the other way counts as inactive or inconclusive; also: potency is read from the fitted curve at half-maximal effect)
How it was run: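 CellTiter-Glo luminescence (intracellular ATP) read after 24 hr, 37 C compound exposure of 2500 LYMP1-003 human lymphoblastoid cells/well in complete medium; qHTS concentration series; AC50 via standard Hill equation.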

[10] = Cell Viability - LYMP1-003 - Assay at 40 hr (AID 964; active = well fitted curve in the direction sought with a large enough effect; an effect the other way counts as inactive or inconclusive; also: potency is read from the fitted curve at half-maximal effect; nearly all actives have a fitted effect of over 60% in size)
How it was run: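 LYMP1-003 lymphoblastoid cells, 2500/well; 5 hr preincubation, 40 hr compound exposure, 37 C; CellTiter-Glo 30 min RT; luminescence; Hill-fit AC50. Positive control tetraoctylammonium bromide.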

[11] = Cell Viability - LYMP2-004 (AID 966; active = well fitted curve in the direction sought with a large enough effect; an effect the other way counts as inactive or inconclusive; also: potency is read from the fitted curve at half-maximal effect; nearly all actives have a fitted effect of over 65% in size)
How it was run: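 Luminescent ATP read-out (CellTiter-Glo, 30 min RT) after 24 hr compound exposure at 37 C; 2500 lymphoblastoid cells/well, complete medium. Decrease in ATP = cytotoxicity; AC50 from standard Hill model.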

[12] = Cell Viability - LYMP2-013 (AID 970; active = well fitted curve in the direction sought with a large enough effect; an effect the other way counts as inactive or inconclusive; also: potency is read from the fitted curve at half-maximal effect; nearly all actives have a fitted effect of over 55% in size)
How it was run: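 CellTiter-Glo luminescence (cellular ATP) read after 30 min at RT. Cells: human lymphoblastoid line, 2500/well, 24 hr compound exposure at 37 C. Tetraoctylammonium bromide positive control; AC50 via standard Hill fit of qHTS titrations.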

[13] = Cell Viability - LYMP2-017 (AID 972; active = well fitted curve in the direction sought with a large enough effect; an effect the other way counts as inactive or inconclusive; also: potency is read from the fitted curve at half-maximal effect; nearly all actives have a fitted effect of over 55% in size)
How it was run: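 Luminescent ATP read-out (CellTiter-Glo, 30 min RT) reports viable cell number. Cells: human lymphoblastoid line, 2500 per well, 5 hr preincubation, 24 hr compound exposure at 37 C. AC50 is derived from qHTS concentration-response data using the standard Hill model.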

[14] = Cell Viability - LYMP2-019 (AID 973; active = well fitted curve in the direction sought with a large enough effect; an effect the other way counts as inactive or inconclusive; also: potency is read from the fitted curve at half-maximal effect; nearly all actives have a fitted effect of over 55% in size)
How it was run: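 qHTS, 1536-well; 2500 cells/well; 5 hr pre-incubation, 24 hr compound exposure, 37 C; CellTiter-Glo added, 30 min RT; luminescence read; AC50 via standard Hill equation.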

[15] = Cell Viability - LYMP2-021 (AID 974; active = well fitted curve in the direction sought with a large enough effect; an effect the other way counts as inactive or inconclusive;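 also: potency is read from the fitted curve at half-maximal effect; compound exposure lasts 24 hours at 37 °C; nearly all actives have a fitted effect of over 55% in size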)
How it was run: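 ATP luminescence (CellTiter-Glo, 30 min RT) after 24 h compound exposure at 37 C; 2500 human lymphoblastoid cells/well, 5 h settle beforehand. Cytotoxicity = concentration-dependent ATP drop, AC50 by Hill fit.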

[16] = Cell Viability - LYMP2-025 (AID 976; active = well fitted curve in the direction sought with a large enough effect; an effect the other way counts as inactive or inconclusive; also: potency is read from the fitted curve at half-maximal effect)
How it was run: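 CellTiter-Glo luminescence (cellular ATP) after 24 h compound exposure at 37 C; LYMP2-025 human lymphoblastoid cells, 2500/well, complete medium. Tetraoctylammonium bromide positive control. AC50 by Hill equation fit of qHTS concentration-response.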

[17] = Cell Viability - LYMP2-002 (AID 977; active = well fitted curve in the direction sought with a large enough effect; an effect the other way counts as inactive or inconclusive; also: potency is read from the fitted curve at half-maximal effect)
How it was run: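 Human lymphoblastoid cells (2500/well) in complete medium were preincubated 5 hr at 37 C, then exposed to compounds for 24 hr at 37 C. Intracellular ATP was read by CellTiter-Glo luminescence; AC50 came from Hill-equation concentration-response fits.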

[18] = Cell Viability - LYMP2-006 (AID 978; active = well fitted curve in the direction sought with a large enough effect; an effect the other way counts as inactive or inconclusive; also: potency is read from the fitted curve at half-maximal effect; nearly all actives have a fitted effect of over 60% in size)
How it was run: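 qHTS, 1536-well; 2500 cells/well, 5 hr 37 C; cpd 24 hr 37 C; CellTiter-Glo 30 min RT; luminescence. Tetraoctylammonium bromide pos. ctrl. AC50 via Hill eqn.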

[19] = Cell Viability - LYMP2-007 (AID 979; active = well fitted curve in the direction sought with a large enough effect; an effect the other way counts as inactive or inconclusive;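 also: potency is read from the fitted curve at half-maximal effect; cells exposed to compound for 24 h before reading; nearly all actives have a fitted effect of over 60% in size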)
How it was run: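 qHTS cytotoxicity: 2500 cells/well, 5 hr 37 C settle, compound 24 hr 37 C, CellTiter-Glo 30 min RT, luminescence. Decrease in ATP = toxicity. AC50 by standard Hill equation; tetraoctylammonium bromide positive control.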

[20] = Cell Viability - LYMP2-012 (AID 982; active = well fitted curve in the direction sought with a large enough effect; an effect the other way counts as inactive or inconclusive)
[21] = Cell Viability - LYMP2-016 (AID 984; active = well fitted curve in the direction sought with a large enough effect; an effect the other way counts as inactive or inconclusive)
How it was run: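 qHTS, 1536-well: 2500 LYMP2-016 cells/well, 5 hr 37 C, compound added, 24 hr 37 C, CellTiter-Glo 30 min RT, luminescence. Tetraoctylammonium bromide positive control. AC50 via Hill fit.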

[22] = Cell Viability - LYMP2-018 (AID 985; active = well fitted curve in the direction sought with a large enough effect; an effect the other way counts as inactive or inconclusive; also: potency is read from the fitted curve at half-maximal effect; nearly all actives have a fitted effect of over 50% in size)
How it was run: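 2500 cells/well; 5 hr 37 C; cmpd 24 hr 37 C, complete medium; CellTiter-Glo 30 min RT; luminescence. Tetraoctylammonium bromide positive control. AC50 via Hill fit.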

[23] = Cell Viability - LYMP2-020 (AID 986; active = well fitted curve in the direction sought with a large enough effect; an effect the other way counts as inactive or inconclusive)
How it was run: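 qHTS, 2500 cells/well; 5 hr then 24 hr compound exposure, 37 C; CellTiter-Glo luminescence after 30 min RT; ATP decrease taken as cytotoxicity; AC50 via Hill equation; tetraoctylammonium bromide positive control.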

[24] = Cell Viability - LYMP2-026 (AID 989; active = well fitted curve in the direction sought with a large enough effect; an effect the other way counts as inactive or inconclusive; also: potency is read from the fitted curve at half-maximal effect; nearly all actives have a fitted effect of over 50% in size)
How it was run: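 qHTS cytotoxicity: 2500 cells/well, 5 hr 37 C, compound 24 hr 37 C, CellTiter-Glo 30 min RT, luminescence. Tetraoctylammonium bromide positive control. AC50 via standard Hill fit.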

[25] = qHTS assay for small molecule antagonists of the retinoid-related orphan receptor gamma (ROR-gamma) signaling pathway - cell viability counter screen (AID 720652; active = well fitted curve in the direction sought with a large enough effect in the repeat runs; an effect the other way counts as inactive or inconclusive;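 also: potency is read from the fitted curve at half-maximal effect; compound exposure lasted 16 hr before ATP read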)
How it was run: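 CHO RORE-LUC/TET-ROR line, 1,000 cells/well, 37 C 5% CO2 5 hr; cpd or DMSO + doxycycline induction, 16 hr. CellTiter-Glo, 30 min RT, luminescence = ATP content.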

Question: Which activation [1] does the source give for FC(F)(F)c1ccccc1Cl here?
Answer: -1.54% (inactive)

Question: What about the outcome [2] of the same molecule?
Answer: inactive

Question: Which activation [1] does the source give for COC(=O)c1cccc(C)c1S(=O)(=O)NC(=O)Nc1nc(OCC(F)(F)F)nc(N(C)C)n1 here?
Answer: -2.17% (inactive)

Question: What about the outcome [2] of the same molecule?
Answer: inactive

Question: For c1ccc(SCCSc2ccccc2)cc1, which activation [1] is on record?
Answer: -0.837% (inactive)

Question: What about the outcome [2] of the same molecule?
Answer: inactive

Question: What does the source list for C=C(C)C(=O)OC?
Answer: activation [1]: -1.27% (inactive); outcome [2]: inactive

Question: With CO/N=C1\C[C@]2(C[C@@H]3C[C@@H](C/C=C(\C)C[C@@H](C)/C=C/C=C4\CO[C@@H]5[C@H](O)C(C)=C[C@@H](C(=O)O3)[C@]45O)O2)O[C@H](/C(C)=C/C(C)C)[C@H]1C as the molecule, how does the activation [1] read?
Answer: 6.07% (inactive)

Question: What about the outcome [2] of the same molecule?
Answer: inactive

Question: With O=S(=O)(O)c1ccc(N=Nc2cc(S(=O)(=O)O)c3ccccc3c2O)c2ccccc12 as the molecule, how does the activation [1] read?
Answer: 2.06% (inactive)

Question: And the outcome [2]?
Answer: inactive

Question: With CCOC(=O)NCCOc1ccc(Oc2ccccc2)cc1 as the molecule, how does the activation [1] read?
Answer: 2.99% (inactive)

Question: What about the outcome [2] of the same molecule?
Answer: inactive

Question: Which activation [1] does the source give for C1=C/CC/C=C/CC/C=C/CC/1 here?
Answer: -1.27% (inactive)

Question: What about the outcome [2] of the same molecule?
Answer: inactive

Question: Which results are given for Nc1c(N=Nc2ccc(S(=O)(=O)CCOS(=O)(=O)O)cc2)c(S(=O)(=O)O)cc2cc(S(=O)(=O)O)c(N=Nc3ccc(S(=O)(=O)CCOS(=O)(=O)O)cc3)c(O)c12?
Answer: activation [1]: 4.58% (inactive); outcome [2]: inactive

Question: Which activation [1] does the source give for O=CNc1ccccc1 here?
Answer: -1.29% (inactive)

Question: And the outcome [2]?
Answer: inactive

Question: With CC1(C)C(=O)N(Br)C(=O)N1Br as the molecule, how does the activation [1] read?
Answer: 1.27% (inactive)

Question: And the outcome [2]?
Answer: inactive

Question: Which activation [1] does the source give for CC(C)OCC1CO1 (stereo not drawn) here?
Answer: -0.0386% (inactive)

Question: And the outcome [2]?
Answer: inactive

Question: For CCCCCCCCCCCCCCN, which activation [1] is on record?
Answer: 2.17% (inactive)

Question: And the outcome [2]?
Answer: inactive

Question: Which results are given for Cc1ccc(S(=O)(=O)NC2CCCCC2)cc1?
Answer: activation [1]: 0.615% (inactive); outcome [2]: inactive

Question: With O=C1OC(=O)c2c(Cl)c(Cl)c(Cl)c(Cl)c21 as the molecule, how does the activation [1] read?
Answer: -0.745% (inactive) and 3.66% (inactive)

Question: And the outcome [2]?
Answer: inactive

Question: Which results are given for CCOCCOCC?
Answer: activation [1]: -1.11% (inactive); outcome [2]: inactive

Question: Which results are given for C[Si](C)(C)O[Si](C)(C)C?
Answer: activation [1]: -0.871% (inactive); outcome [2]: inactive

Question: For CC1(C)CC(N=C=O)CC(C)(CN=C=O)C1 (stereo not drawn), which Potency [3] is on record?
Answer: 25.1 µM (active)

Question: With Cc1ccc2ccc3cccc4ccc1c2c34 as the molecule, how does the Potency [3] read?
Answer: 25.1 µM (active)

Question: With CC/C(=C(\c1ccccc1)c1ccc(OCCN(C)C)cc1)c1ccc(O)cc1 as the molecule, how does the Potency [4] read?
Answer: 50.1 µM (active)

Question: What about the Potency [5] of the same molecule?
Answer: 50.1 µM (active)

Question: And the Potency [6]?
Answer: 31.6 µM (active)

Question: And the Potency [7]?
Answer: 50.1 µM (active)

Question: And the Potency [8]?
Answer: 50.1 µM (active)

Question: What about the Potency [9] of the same molecule?
Answer: 50.1 µM (active)

Question: And the Potency [10]?
Answer: 50.1 µM (active)

Question: What about the Potency [11] of the same molecule?
Answer: 50.1 µM (active)

Question: And the Potency [12]?
Answer: 50.1 µM (active)

Question: And the Potency [13]?
Answer: 39.8 µM (active)

Question: What about the Potency [14] of the same molecule?
Answer: 50.1 µM (active)

Question: What about the Potency [15] of the same molecule?
Answer: 50.1 µM (active)

Question: What about the Potency [16] of the same molecule?
Answer: 50.1 µM (active)

Question: What about the Potency [17] of the same molecule?
Answer: 50.1 µM (active)

Question: What about the Potency [18] of the same molecule?
Answer: 39.8 µM (active)

Question: What about the Potency [19] of the same molecule?
Answer: 50.1 µM (active)

Question: What about the Potency [20] of the same molecule?
Answer: 50.1 µM (active)

Question: What about the Potency [21] of the same molecule?
Answer: 50.1 µM (active)

Question: And the Potency [22]?
Answer: 39.8 µM (active)

Question: What about the Potency [23] of the same molecule?
Answer: 50.1 µM (active)

Question: And the Potency [24]?
Answer: 39.8 µM (active)

Question: And the Potency [25]?
Answer: 75 µM (active)
